Assay results reported in PubChem BioAssay (NCI).
This is part of a sample that, as a whole, favours compounds with a hit. Of some 79,000 tested, about 15% had one in any assay. Activity calls are given as the source filed them. Cut-off read from the data, not from the text of the source: active = growth inhibition above about 70%; inactive = the rest.

Columns and labels:
[1] = NCI Yeast Anticancer Drug Screen. Data for the rad52 strain (AID 147);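 note: 0% = growth of vehicle-treated control cultures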; settings: S. cerevisiae rad52 mutant growth inhibition, active compounds read high
In short: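 Read-out: growth inhibition versus vehicle-treated controls. Cells were a DNA repair-deficient yeast strain treated with compounds.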

[2] = NCI Yeast Anticancer Drug Screen. Data for the wt1 strain (AID 149);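 note: 0% = growth of vehicle-treated wt1 cultures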; settings: S. cerevisiae wt1 strain (SPY 50644) growth inhibition, active compounds read high
In short: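 Measured: growth of wt1 yeast under compound versus vehicle treatment, reported as inhibition.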

[3] = NCI Yeast Anticancer Drug Screen. Data for the rad50EPP+ strain (AID 151);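 note: 0% = growth of vehicle-treated control cultures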; settings: S. cerevisiae rad50 mutant strain, active compounds read high
In short: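 Growth inhibition read against vehicle controls in rad50EPP+ yeast, a strain altered in DNA damage repair, after compound exposure.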

[4] = NCI Yeast Anticancer Drug Screen. Data for the mgt1 strain (AID 153); settings: S. cerevisiae mgt1 mutant growth inhibition, active compounds read high
In short: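 mgt1 yeast grown with test compound; read-out is growth inhibition versus vehicle-treated cultures.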

[5] = NCI Yeast Anticancer Drug Screen. Data for the rad50 strain (AID 155);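 note: 0% = growth of vehicle-only cultures of the same strain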; settings: S. cerevisiae rad50 strain growth inhibition, active compounds read high
In short: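 Growth of the mutant yeast was measured after compound exposure and referenced to vehicle-treated cultures.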

[6] = NCI Yeast Anticancer Drug Screen. Data for the mec2-1 strain (AID 157); settings: S. cerevisiae mec2-1 strain, active compounds read high
In short: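 Yeast mec2-1 mutant treated with compound. Readout: growth inhibition vs vehicle controls.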

[7] = NCI Yeast Anticancer Drug Screen. Data for the rad14 strain (AID 159);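 note: 0% = growth of vehicle-treated control cultures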; settings: S. cerevisiae rad14 strain growth inhibition, active compounds read high
In short: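 Here, inhibition of yeast growth was measured after compound exposure, using a strain with a genetic defect in DNA damage repair and vehicle-treated cultures as the reference.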

[8] = NCI Yeast Anticancer Drug Screen. Data for the sgs1 mgt1 strain (AID 161);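 note: 0% = growth of cultures given vehicle only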; settings: S. cerevisiae sgs1 mgt1 strain, active compounds read high
In short: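 Mutant yeast exposed to compound; growth scored against vehicle-only wells.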

[9] = NCI Yeast Anticancer Drug Screen. Data for the CLN2oe strain (AID 163);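 note: 0% = growth of vehicle-only control cultures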; settings: S. cerevisiae CLN2oe strain, active compounds read high
In short: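 Read-out: yeast growth inhibition, expressed relative to vehicle-only controls. The strain bears an engineered cell-cycle alteration.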

[10] = NCI Yeast Anticancer Drug Screen. Data for the cln2 rad14 strain (AID 165);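 note: 0% = growth equal to vehicle treated cultures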; settings: S. cerevisiae cln2 rad14 strain, active compounds read high
In short: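 cln2 rad14 yeast strain; compound exposure; growth inhibition read vs vehicle controls.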

[11] = NCI Yeast Anticancer Drug Screen. Data for the bub3 strain (AID 167); settings: S. cerevisiae bub3 mutant strain, active compounds read high
In short: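 Whole-cell yeast assay. The mutant strain was incubated with compounds, and growth inhibition was determined by comparison with vehicle-treated cells.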

[12] = NCI Yeast Anticancer Drug Screen. Data for the wt2 strain (AID 169);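 note: 0% = growth of vehicle-treated yeast cultures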; settings: S. cerevisiae wt2 strain growth inhibition, active compounds read high
In short: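 Read-out: growth inhibition versus vehicle-treated control cultures after compound exposure of the yeast strain.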

[13] = NCI Yeast Anticancer Drug Screen. Data for the mlh1 strain (AID 171);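 note: 0% = growth of vehicle-treated control cultures of the same strain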; settings: S. cerevisiae mlh1 strain growth inhibition, active compounds read high
In short: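 Read-out: growth inhibition versus vehicle controls. Strain: engineered yeast with a defined DNA repair or cell cycle defect, compound-treated.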

[14] = NCI Yeast Anticancer Drug Screen. Data for the sgs1 strain (AID 173);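 note: 0% = growth of vehicle-only control cultures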; settings: S. cerevisiae sgs1 mutant, active compounds read high
In short: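 Read-out: yeast growth inhibition relative to vehicle controls, following compound exposure of a strain with a defined DNA repair/cell cycle alteration.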

[15] = NCI Yeast Anticancer Drug Screen. Data for the mlh1 rad18 strain (AID 175); settings: S. cerevisiae mlh1 rad18 strain growth inhibition, active compounds read high
In short: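 Yeast w/ defined DNA-repair lesions; compound exposure; growth vs vehicle controls → % inhibition.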

[16] = NCI Yeast Anticancer Drug Screen. Data for the rad18 strain (AID 177); settings: S. cerevisiae rad18 mutant growth inhibition, active compounds read high
In short: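 Readout: growth inhibition vs vehicle controls. Cells: genetically altered yeast strain, DNA repair defect.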

[17] = at 5.0 µM (retest, dose inferred, filed as 0.5)
[18] = at 50.0 µM (retest, dose inferred, filed as 5.0)

Measured: growth inhibition

Nc1cc2c(cc1N)-c1ccccc1C2=O
active: [1]; at 100.0 µM 87% | [3]; at 100.0 µM 70% | [4]; at 100.0 µM 95% | [5]; at 50.0 µM 71.4% | [5]; at 100.0 µM 92% | [6]; at 100.0 µM 70% | [7]; at 100.0 µM 97% | [13]; at 100.0 µM 86% | [14]; at 100.0 µM 74% | [16]; at 100.0 µM 93%
inactive: [1]; at 1.2 µM -3% | [1]; at 3.7 µM -3% | [1]; at 11.0 µM 2% | [1]; at 33.0 µM 23% | [2]; at 1.2 µM -2% | [2]; at 3.7 µM -3% | [2]; at 11.0 µM -4% | [2]; at 33.0 µM 3% | [2]; at 100.0 µM 36% | [3]; at 1.2 µM 1% | [3]; at 3.7 µM 9% | [3]; at 11.0 µM 18% | [3]; at 33.0 µM 31% | [4]; at 1.2 µM -3% | [4]; at 3.7 µM -2% | [4]; at 11.0 µM -2% | [4]; at 33.0 µM 1% | [5]; at 1.2 µM 0% | [5]; at 3.7 µM -57% | [5]; [17] 4% | [5]; at 11.0 µM 19% | [5]; at 33.0 µM 37% | [5]; [18] 67% | [6]; at 1.2 µM -2% | [6]; at 3.7 µM -4% | [6]; [17] 0% | [6]; at 11.0 µM -1% | [6]; at 33.0 µM 9% | [6]; [18] 23% | [6]; at 50.0 µM 39% | [7]; at 1.2 µM -1% | [7]; at 3.7 µM 3% | [7]; at 11.0 µM 8% | [7]; at 33.0 µM 26% | [8]; [17] -8% | [8]; [18] 17% | [8]; at 50.0 µM -11.9% | [9]; at 1.2 µM -3% | [9]; at 3.7 µM 0% | [9]; at 11.0 µM 2% | [9]; at 33.0 µM 2% | [9]; at 100.0 µM 13% | [10]; [17] -10% | [10]; [18] 15% | [10]; at 50.0 µM -0.1% | [11]; at 1.2 µM -2% | [11]; at 3.7 µM 1% | [11]; [17] 0% | [11]; at 11.0 µM 0% | [11]; at 33.0 µM 4% | [11]; [18] 49% | [11]; at 50.0 µM 45.1% | [11]; at 100.0 µM 65% | [12]; at 1.2 µM -3% | [12]; at 3.7 µM 6% | [12]; at 11.0 µM -2% | [12]; at 33.0 µM 1% | [12]; at 100.0 µM 41% | [13]; at 1.2 µM -1% | [13]; at 3.7 µM -2% | [13]; at 11.0 µM -2% | [13]; at 33.0 µM 2% | [14]; at 1.2 µM -3% | [14]; at 3.7 µM -3% | [14]; at 11.0 µM -1% | [14]; at 33.0 µM 6% | [15]; [17] 0% | [15]; [18] 57% | [15]; at 50.0 µM 68.7% | [16]; at 1.2 µM -3% | [16]; at 3.7 µM 1% | [16]; at 11.0 µM 5% | [16]; at 33.0 µM 21%

Fc1cc(F)c(F)c(S)c1F
active: [1]; at 100.0 µM 98% | [2]; at 100.0 µM 97% | [3]; at 33.0 µM 90% | [3]; at 100.0 µM 98% | [4]; at 100.0 µM 97% | [5]; [18] 91% | [5]; at 50.0 µM 87.9% | [5]; at 100.0 µM 97% | [6]; [18] 97% | [6]; at 50.0 µM 92.3% | [6]; at 100.0 µM 99% | [7]; at 100.0 µM 96% | [8]; [18] 89% | [8]; at 50.0 µM 83.7% | [9]; at 100.0 µM 98% | [10]; [18] 83% | [10]; at 50.0 µM 79.5% | [11]; at 33.0 µM 84% | [11]; [18] 98% | [11]; at 50.0 µM 90.9% | [11]; at 100.0 µM 99% | [12]; at 100.0 µM 98% | [13]; at 33.0 µM 72% | [13]; at 100.0 µM 98% | [14]; at 100.0 µM 98% | [15]; [18] 99% | [15]; at 50.0 µM 74.5% | [16]; at 100.0 µM 96%
inactive: [1]; at 1.2 µM -44% | [1]; at 3.7 µM -10% | [1]; at 11.0 µM -38% | [1]; at 33.0 µM 29% | [2]; at 1.2 µM -31% | [2]; at 3.7 µM -26% | [2]; at 11.0 µM -39% | [2]; at 33.0 µM 36% | [3]; at 1.2 µM -51% | [3]; at 3.7 µM -18% | [3]; at 11.0 µM 45% | [4]; at 1.2 µM -78% | [4]; at 3.7 µM -74% | [4]; at 11.0 µM -56% | [4]; at 33.0 µM 48% | [5]; at 1.2 µM -43% | [5]; at 3.7 µM -28% | [5]; [17] -12% | [5]; at 11.0 µM -32% | [5]; at 33.0 µM 25% | [6]; at 1.2 µM -56% | [6]; at 3.7 µM -55% | [6]; [17] -19% | [6]; at 11.0 µM -6% | [6]; at 33.0 µM 10% | [7]; at 1.2 µM -47% | [7]; at 3.7 µM -44% | [7]; at 11.0 µM -40% | [7]; at 33.0 µM 4% | [8]; [17] -1% | [9]; at 1.2 µM -29% | [9]; at 3.7 µM -20% | [9]; at 11.0 µM 8% | [9]; at 33.0 µM 69% | [10]; [17] 43% | [11]; at 1.2 µM -9% | [11]; at 3.7 µM -4% | [11]; [17] 12% | [11]; at 11.0 µM 26% | [12]; at 1.2 µM -48% | [12]; at 3.7 µM -46% | [12]; at 11.0 µM -32% | [12]; at 33.0 µM 56% | [13]; at 1.2 µM -34% | [13]; at 3.7 µM -27% | [13]; at 11.0 µM 0% | [14]; at 1.2 µM -34% | [14]; at 3.7 µM -37% | [14]; at 11.0 µM -27% | [14]; at 33.0 µM 54% | [15]; [17] 9% | [16]; at 1.2 µM -43% | [16]; at 3.7 µM -34% | [16]; at 11.0 µM -12% | [16]; at 33.0 µM 48%
